Sampled rows, rich in hits. Any-hit rate of the full collection: about 21%.
Shiga inhibitor = blocks Shiga toxin action in Vero cells; Vero cells, Shiga toxin protein synthesis inhibition reporter; inhibition, % at 38.7 µM; AID 2315; 290,000 compounds, 9.2% hits; in the data active means inhibition mostly above about 28%, no sharp cut-off; inactive means mostly below about 43%; further: 0% is about no effect
Pf growth 48h = inhibits P. falciparum growth in the first generation, 48 h. 310,000 compounds, 5.9% hits. P. falciparum luciferase growth in erythrocytes, 48 h. Potency, µM (titrated, usually from 28.7 µM), without a hit: at the highest dose activity change, negative = inhibition, usual class: inhibitors; further: potency means the concentration at half of the fitted maximal effect; on the % scale 0 is the no-effect control and ±100 the full control effect
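In quantitative HTS format, infected erythrocytes bearing luciferase-reporter parasites were treated for a single generation at 37 C. Luminescence after adding detection reagent served as the growth measure.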
Pf growth 96h = P. falciparum growth inhibition at 96 hours | 320,000 compounds, 6.9% hits | P. falciparum luciferase reporter growth, 96 h | Potency, µM (highest dose often 28.7 µM), inactives show at the highest dose activity change, negative = inhibition, most hits filed as inhibitors; further: potency means the concentration at half of the fitted maximal effect; on the % scale 0 is the no-effect control and ±100 the full control effect
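Plates of compound plus infected erythrocytes (2% hematocrit, 0.05% parasitemia final) incubate 96 hours, 37 C, 5% CO2. Detection reagent added; reduced luminescence from the parasites' luciferase reporter flags inhibition.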
CHX counter = counter-screen hit for Shiga toxin inhibitors, cycloheximide; cell reporter, cycloheximide protein synthesis inhibition counterscreen; max response, %; 300,000 compounds, 12% hits; in the data active means max response mostly above about 13%, no sharp cut-off; inactive means mostly below about 14%; further: read at 38.3 µM for the half of the compounds with a filed dose; 0% is about no effect
Starred values were filed as active, the others as inactive; i = inactive; ? = inconclusive; · = no result given. Unless noted, the call rests on the fitted dose curve; in most records, active means well fitted inhibition curve with a large enough effect; inconclusive means small, poorly fitted or top-dose-only effect, or another doubt; inactive means no such curve, though single readings can be large or run the other way.

SMILES	Shiga inhibitor	Pf growth 48h	Pf growth 96h	CHX counter
COc1ccccc1C(=O)C1CCCN(C(=O)c2cccnc2SC)C1 (configuration not stated)	12.2	5.22µM*	67.5%	7.1
O=C(NCc1n[nH]c(=S)n1-c1cccc(C(F)(F)F)c1)c1ccco1	-5.0	-23.4%	?	6.1
CCc1ccc(NC(=O)Cn2cnc3c(=O)n(C)c(=O)n(C)c32)cc1	-3.8	0.0%	-27.3%	-1.2
Cc1cc(C(=O)OCC(=O)Nc2c(F)cccc2F)c(C)n1-c1ccccc1	109.5*	40.2%	-5.6%	55.5*
O=C(Oc1oc(-c2ccco2)nc1C=Nc1ccccc1)c1ccco1	39.1*	55.2%	41.1%	15.8*
COc1ccc(C(=O)C/C(=C\C(=O)c2ccc(C)cc2)c2ccccc2)cc1	-15.8	?	10.4µM*	7.1
CC(C)=CCCC1(C)C=Cc2c(c(C)cc3c2[nH]c2cc(O)ccc23)O1 (configuration not stated)	33.7	10.4µM*	-16.3%	-1.9
O=C(NCCc1ccccc1)c1ccc(Br)o1	83.0*	66.0%	0.4%	45.9*
Cc1ccc(-c2nnn(CC(=O)N(CC(=O)NC(C)C)c3cnc4ccccc4c3)n2)o1	-5.0	-5.3%	-1.2%	1.4
CCOc1cc(CNCCO)cc(Br)c1OCc1ccc(Cl)cc1Cl	-36.6	8.28µM*	-21.4%	-10.3
COC(=O)/C=C1\NC(=O)C(C)S1 (configuration not stated)	44.8	33.2%	43.7%	-4.8
COC(=O)CS(=O)(=O)c1ccsc1C(=O)Nc1ccc(F)c(F)c1	-5.3	0.5%	?	-0.8
COCCN1CN(S(=O)(=O)c2ccc(Cl)cc2)c2nc3ccccc3nc21	-11.3	?	?	-2.7
O=C(Nc1ncccc1Cl)c1cc2ccccc2o1	72.8*	303.7%	179.3%	29.8*
COC(=O)C1=C(C)N(Cc2ccc(C)cc2)C(=O)/C1=C\c1cc(OC)c(OC)c(OC)c1	-7.8	10.4µM*	33.6%	-1.7
Cc1occc1C(=O)N1CCN(C(c2ccccc2)c2ccccc2)CC1	7.3	1.31µM*	-1.9%	5.0
O=C(/C=C/c1ccc(Cl)cc1)Nc1ccc(N2CCOCC2)cc1	18.8	-10.6%	11.6%	-0.9
NC(=O)CC(NC(=O)c1ccccc1)c1ccc(N2CCN(c3ccccc3)CC2)c([N+](=O)[O-])c1 (configuration not stated)	-4.3	-18.3%	14.7µM*	-3.1
S=C1NCCNC(=S)NCCOCCOCCOCCN1	-9.2	-4.0%	?	17.8
CN(C)C1=NCCN1CC1CCCC1	·	11.5%	-13.2%	·
N#Cc1ccc2c(c1)C[C@]1(c3ccsc3)OC3=C(C(=O)OC4(CCCCC4)C3)C2O1	i	?	?	9.4
Nc1nc(NC(=O)c2cccnc2)nn1-c1ccccc1	12.2	·	59.5%	12.7
COC(=O)c1cc(C(=O)OCC(=O)NCc2cccs2)cc([N+](=O)[O-])c1	·	-16.1%	-13.8%	·
Cc1cc(N2CCOCC2)n2ncc(-c3ccccc3)c2n1	100.3*	55.0%	·	34.0*
CC(Oc1ccc2c3c(c(=O)oc2c1)CCCC3)C(=O)NCc1cccnc1 (configuration not stated)	-6.8	-3.1%	?	6.7
SMILES	Shiga inhibitor	Pf growth 48h	Pf growth 96h	CHX counter
Cc1ccc(CSC2=Nc3sccc3C3=NC(=O)CN23)cc1	24.3	11.7µM*	?	-3.0
N#CC1=C(N)NC(SCC(=O)Nc2ccccc2)=C(C#N)C12CCCC2	5.0	1.65µM*	22.7%	19.2
CCn1c(SCC(=O)OC)nc2cc(S(=O)(=O)N3CCOCC3)ccc21	·	-13.8%	-10.0%	·
Cc1ccc(S(=O)(=O)N(C)c2cc(S(=O)(=O)N3CCC(C)CC3)c(C)cc2C)cc1	7.1	10.4µM*	11.7µM*	-1.2
CCN(CC)S(=O)(=O)c1cc(NC(=O)CSc2nc3c(cc2C#N)C(=O)CC(C)(C)C3)ccc1C	0.8	3.7µM*	2.62µM*	-0.7
CCS(=O)(=O)c1nc(S(=O)(=O)c2ccc(Cl)cc2)c(NCc2ccco2)s1	13.5	?	?	0.1
C/C(=N\O)c1c(C)c2ccccc2n1C	-20.6	4.8%	2.3%	-3.2
Cc1cc(=O)[nH]c(Nc2cccc(F)c2)n1	·	0.3%	102.7%	-2.2
C=CCN1C(=O)/C(=C\C(C)=C\c2ccccc2)SC1=S	·	-7.6%	-17.6%	-4.2
COc1ccc(-c2ncc(CN3CCC(CO)(Cc4cccc(OC)c4)CC3)cn2)cc1	27.5	10.4µM*	?	7.8
CSc1cccc(NC(=O)CCS(=O)(=O)c2cccc3nonc23)c1	17.2	9.7%	204.2%	-1.6
Cn1c(=O)c2c(nc(CN3CCN(c4ccccc4)CC3)n2Cc2c(F)cccc2Cl)n(C)c1=O	-3.1	?	5.22µM*	1.0
Cc1ccc2c(C(=O)CN3CCN(C(=O)c4ccco4)CC3)c(C)[nH]c2c1	-1.4	?	?	-0.5
NNC(=O)c1cnn(-c2ccccc2)c1-n1cccc1	18.8	10.7%	82.1%	-1.6
O=C1CCc2ccc(NC(=O)C3CC3)cc2N1	-3.0	-10.9%	5.5%	-2.1
O=C(O)c1cccc(COc2ccccc2Cl)c1	18.8*	13.7%	·	13.6*
Cc1ccc(C(=O)Nc2ccc(-c3csc(C)n3)cc2)cc1	117.7*	417.7%	288.3%	34.9*
O=C(Nc1ccsn1)c1ccc(Cl)cc1Cl	46.8*	134.1%	137.0%	41.3*
CC(NC(=O)c1ccc(CS(C)(=O)=O)cc1)c1cccc2ccccc12 (configuration not stated)	-2.5	?	-28.6%	-3.2
O=C1NC2(CCCCC2)C(=O)N1c1ccccc1	-15.5	0.3%	·	-1.6
Cc1c(C(=O)Nc2nnc(C3CC3)s2)oc2ccccc12	·	281.5%	176.6%	·
CCOc1ccc(NC(=O)CN(C)C(=O)CC2OC(=O)c3ccccc32)cc1OCC (configuration not stated)	·	?	-1.2%	·
COc1cc(-c2cc(N)n(S(=O)(=O)c3ccc(F)cc3)n2)cc(OC)c1OC	-7.5	·	22.2%	-4.1
O=C(Nc1ccccc1)C(=O)c1c[nH]c2ccccc12	67.1*	252.1%	25.2%	30.8*
Cc1cccc(N2CCN(C(=O)c3cn4ccccc4n3)CC2C)c1 (configuration not stated)	-4.4	-4.1%	-15.6%	8.3
SMILES	Shiga inhibitor	Pf growth 48h	Pf growth 96h	CHX counter
COc1cccc(-c2nn(C)c3sc(C(=O)NCCCN(C)Cc4ccccc4)cc23)c1	-4.4	2.08µM*	57.4%	-3.0
COc1ccc(NC(=O)N2CCCCC2)cc1	28.6	35.8%	-23.0%	26.3*
O=C(Cn1c(NCCCO)nc2ccccc21)c1ccc(Br)cc1	-9.5	·	-27.1%	1.8
CCOc1ccc(CCNC(=O)COC(=O)c2cc(=O)[nH]c3ccccc23)cc1OCC	·	-0.2%	6.7%	·
O=C(CSc1nc(-c2ccccc2)cs1)N1CCN(C(=O)c2ccco2)CC1	12.6	-15.4%	·	18.2*
COCc1cc(=O)[nH]c(SCCS(=O)(=O)c2ccc(C)cc2)n1	-6.9	2.33µM*	-2.1%	0.8

From PubChem
